ChEMBL document CHEMBL3988442, “University of Dundee, Small-Polar-MMV Screening Library” (2021)
The campaign covered roughly 48,000 compounds. About 13,000 (27%) showed an effect of 50% or more. The list shows a part of the results.

Test system: Wolbachia pipientis
Assay: Anti-Wolbachia Cell-Based Screen
Type: functional
Set-up: scale not given: in the data most compounds retested in dose-response had high values
Conditions: 5 µM

**Q.** For O=C(Nc1ccc(CC(=O)N2CCSCC2)cc1)NC1CCCC1, which “Percent Effect” value is on record?
**A.** -7.412%

**Q.** How did the “Percent Effect” value turn out when CC(=O)N1CCN(C(=O)CCCc2nc(C(C)C)no2)CC1 was run?
**A.** -8.538%

**Q.** How did the “Percent Effect” value turn out when CCN1C(=O)COC[C@@H]1[C@H](O)c1ccc(NC(=O)COC)cc1 was run?
**A.** -2.196%

**Q.** With Cc1nn(C)c(Cl)c1C(=O)NCC1(C(N)=O)CCOCC1 as the compound, how does the “Percent Effect” value read?
**A.** 99.78%

**Q.** Which “Percent Effect” value does the source give for Cc1nn(C)c(Cl)c1C1CCCN1Cc1nnc(C2CC2)n1C (stereo not drawn) here?
**A.** -12.44%

**Q.** With CN(C)c1cnnc(N2CCN(C(=O)CCC3CCCCC3)CC2)c1 as the compound, how does the “Percent Effect” value read?
**A.** 3.23%

**Q.** CCOc1ccccc1C1=CCN(C(=O)C2CCN(C)C(=O)C2)CC1 (stereo not drawn) was tested. Which “Percent Effect” value did it give?
**A.** 103.5%

**Q.** For CC1c2ncc(Cn3cncn3)n2CCN1C1CCOCC1.O=C(O)C(F)(F)F (stereo not drawn), which “Percent Effect” value is on record?
**A.** -16.95%

**Q.** For COc1ccc(CNC(C)c2cn[nH]c2C)cc1 (stereo not drawn), which “Percent Effect” value is on record?
**A.** 2.524%

**Q.** With Cn1ccnc1CN1CCC2(CC1)CC(Oc1cccnc1)C2.O=C(O)C(F)(F)F.O=C(O)C(F)(F)F as the compound, how does the “Percent Effect” value read?
**A.** -13.8%

**Q.** For CCn1nc(C)c(CNC(=O)c2cn(CCC3CCCCN3)nn2)c1C (stereo not drawn), which “Percent Effect” value is on record?
**A.** -6.64%

**Q.** For O=C(c1cscn1)N1C[C@H]2CN(Cc3nccs3)C[C@H]2C1, which “Percent Effect” value is on record?
**A.** -12.17%

**Q.** COc1ccc(CN(Cc2cnn(C)c2)CC(C)C)cn1 was tested. Which “Percent Effect” value did it give?
**A.** -28.68%

**Q.** Which “Percent Effect” value does the source give for Cc1nc(CN2CCCC2c2noc(C(C)C)n2)oc1C (stereo not drawn) here?
**A.** 98.12%

**Q.** How did the “Percent Effect” value turn out when Cc1cc(-c2ccccc2C(=O)O)nc(C2CCCCN2C)n1 (stereo not drawn) was run?
**A.** 97.78%

**Q.** How did the “Percent Effect” value turn out when CC(C)n1cc(CN2CCCN(C(=O)CC3CCCCC3)CC2)cn1 was run?
**A.** 102.4%

**Q.** CC(C)c1cc(C(=O)N2CCN(c3ccc(F)c(Cl)c3)CC2)n(C)n1 was tested. Which “Percent Effect” value did it give?
**A.** -4.845%

**Q.** For CC(=O)N1CC(c2ncn(C(C)C)n2)c2cc(C(=O)NC(C)C)ccc21 (stereo not drawn), which “Percent Effect” value is on record?
**A.** -2.765%

**Q.** How did the “Percent Effect” value turn out when CCOc1ccnc(NCc2nc(C)cc(C(F)(F)F)n2)n1 was run?
**A.** -1.038%

**Q.** How did the “Percent Effect” value turn out when CCCC(C)CN1CCC(n2cc(C3CCCC3)nn2)CC1 (stereo not drawn) was run?
**A.** 0.2453%

**Q.** COCCN1CCN(Cc2ccc(F)c(C)c2)[C@H]2CS(=O)(=O)C[C@H]21 was tested. Which “Percent Effect” value did it give?
**A.** -0.5112%

**Q.** With CN(CCCc1cnn(C)c1)c1nccc(-c2cc(C(=O)O)ccn2)n1 as the compound, how does the “Percent Effect” value read?
**A.** 108.4%

**Q.** Which “Percent Effect” value does the source give for O=C(O)CC(O)(CC(=O)O)C(=O)O.O[C@]1(c2ccccn2)CC[C@@H]2CN(Cc3cccc4ncccc34)C[C@@H]21 here?
**A.** -10.13%

**Q.** For COC(=O)CCN(CC1CCCO1)C(=O)Cc1ccc(OC)c(OC)c1 (stereo not drawn), which “Percent Effect” value is on record?
**A.** 2.857%

**Q.** For CCOc1ccc(CN2CCNC(C(=O)NC3CC3)C2)cc1CO (stereo not drawn), which “Percent Effect” value is on record?
**A.** -28.15%

**Q.** CCc1noc(CN2CCCC2c2noc(C3CC3)n2)n1 (stereo not drawn) was tested. Which “Percent Effect” value did it give?
**A.** 2.482%

**Q.** How did the “Percent Effect” value turn out when Cc1csc(S(=O)(=O)N2CCN(C)C3(CCC(=O)N(C)CC3)C2)c1 (stereo not drawn) was run?
**A.** -20.06%

**Q.** For CCc1c(C(=O)N2CC(C)OC(C)(C)C2)cnn1-c1ccccn1 (stereo not drawn), which “Percent Effect” value is on record?
**A.** -9.37%

**Q.** For CN(C)c1cc(C(=O)N2CCN(c3cnccn3)CC2)ccn1, which “Percent Effect” value is on record?
**A.** -5.802%

**Q.** With CN1CCN(CC2CC2)C(=O)C12CCN(C(=O)c1ccnnc1)CC2.O=C(O)C(F)(F)F as the compound, how does the “Percent Effect” value read?
**A.** -9.864%

**Q.** With CCN(Cc1cccc(C(=O)Nc2c(C)cnn2C)c1)[C@H]1COC[C@@H]1O as the compound, how does the “Percent Effect” value read?
**A.** 2.472%

**Q.** How did the “Percent Effect” value turn out when O=C(Nc1ccc(-n2cncn2)nc1)N(CC1CCOC1)C1CC1 (stereo not drawn) was run?
**A.** 3.822%

**Q.** For COCCN1CCC2(CC1)CN(CCn1cccn1)C(=O)CO2.O=C(O)C(F)(F)F, which “Percent Effect” value is on record?
**A.** -17.67%

**Q.** Which “Percent Effect” value does the source give for CC(=O)N1CCC(n2nccc2-c2cnc(N3CCCC3)nc2)CC1 here?
**A.** 98.34%

**Q.** CC(C)(C)N1CCCN(C(=O)c2csc(S(N)(=O)=O)c2)CC1 was tested. Which “Percent Effect” value did it give?
**A.** 4.518%

**Q.** With Cn1cc(CNC(=O)c2cc3c(s2)CCCCC3)cn1 as the compound, how does the “Percent Effect” value read?
**A.** -22.89%

**Q.** For CCCS(=O)(=O)N1CCC2(CC1)CN(C(=O)N(C)C)c1ccccc12, which “Percent Effect” value is on record?
**A.** -3.576%

**Q.** How did the “Percent Effect” value turn out when O=C(c1cnc(COc2ccccc2)nc1O)N1CCOCC1 was run?
**A.** 1.405%

**Q.** How did the “Percent Effect” value turn out when CC(C)C1SCC(=O)Nc2c1cnn2-c1ccc(Cl)cc1F (stereo not drawn) was run?
**A.** 70.31%

**Q.** For Cc1ccc(S(=O)(=O)N(C)Cc2cnccn2)cc1N(C)C, which “Percent Effect” value is on record?
**A.** -3.361%

**Q.** For CCCc1nc(C(=O)N2CCN(C(=O)c3ccc(OC)cc3)CC2)cs1, which “Percent Effect” value is on record?
**A.** 10.06%

**Q.** For CCOC(=O)N1CC(=O)N(Cc2cccc(OC)c2OC)CC(O)C1 (stereo not drawn), which “Percent Effect” value is on record?
**A.** 107.9%

**Q.** Which “Percent Effect” value does the source give for CN(CCC1CCOCC1)[C@@H]1c2ccccc2C2(CCNCC2)[C@H]1O here?
**A.** -1.046%

**Q.** Which “Percent Effect” value does the source give for Cn1cc(CN2CCCC23CCN(C(=O)c2cccn2C)CC3)cn1.O=C(O)C(F)(F)F here?
**A.** -11.73%

**Q.** For Cc1cccc(C(=O)N2CCN(S(C)(=O)=O)[C@@H](C)C2)c1C, which “Percent Effect” value is on record?
**A.** -0.07044%

**Q.** Which “Percent Effect” value does the source give for O=C(Cn1cc(-c2ccccc2)cn1)N1CCNC1=O here?
**A.** 110%

**Q.** Which “Percent Effect” value does the source give for CC[C@H]1CN(S(=O)(=O)c2ccccc2)CC[C@H]1CC(=O)O here?
**A.** 3.953%

**Q.** Which “Percent Effect” value does the source give for COc1ccccc1N1CCN(C(=O)c2ccoc2)CC1 here?
**A.** 4.438%

**Q.** How did the “Percent Effect” value turn out when Cc1cc(S(=O)(=O)N2CCCc3cc(F)cc(F)c32)sc1C(=O)O was run?
**A.** 6.843%

**Q.** How did the “Percent Effect” value turn out when Cc1cnn(C2CN(CC(O)c3ccccc3)C2)c1 (stereo not drawn) was run?
**A.** 7.133%

**Q.** Cn1ccc(C(=O)N2CCCC(Cc3cnc4ccccc4c3)C2)n1 (stereo not drawn) was tested. Which “Percent Effect” value did it give?
**A.** 126.8%

**Q.** Which “Percent Effect” value does the source give for Cc1n[nH]c(C)c1CNC(=O)N(Cc1ccccc1)CC(C)(C)O here?
**A.** -20.3%

**Q.** How did the “Percent Effect” value turn out when CCOc1ccc(C#N)cc1NC(=O)N1CCCC(NC(=O)CC)C1 (stereo not drawn) was run?
**A.** -6.604%

**Q.** For CCCNC(=O)CCC(=O)Nc1cc2sc(C)nc2cc1OC, which “Percent Effect” value is on record?
**A.** 9.826%

**Q.** With Cc1[nH]nc(CCC(=O)N2C[C@H]3CC[C@@H]2CN(C(=O)N(C)C)C3)c1C as the compound, how does the “Percent Effect” value read?
**A.** -18.31%

**Q.** With Cc1nc(Cc2ccccc2)nc2sc(C(=O)O)c(C)c12 as the compound, how does the “Percent Effect” value read?
**A.** 95.86%

**Q.** Which “Percent Effect” value does the source give for Cc1cnn(CC2CCCN2C(=O)c2cccnc2N(C)C)c1 (stereo not drawn) here?
**A.** -3.738%

**Q.** Cn1ncc2c(N3CCC(CCO)CC3)nc(C(C)(C)C)nc21 was tested. Which “Percent Effect” value did it give?
**A.** -3.712%

**Q.** How did the “Percent Effect” value turn out when COC(=O)Cn1c(=O)nc2n1C(=O)N(c1ccc(Cl)cc1)C2 was run?
**A.** 5.835%

**Q.** How did the “Percent Effect” value turn out when COCCN1CCC(NC(=O)C2(c3cc(C)cc(C)c3)CC2)CC1 was run?
**A.** 0.6832%

**Q.** How did the “Percent Effect” value turn out when CCc1cnc(CN(C)C(=O)NC2CCN(c3ccccc3)C2)s1 (stereo not drawn) was run?
**A.** 0.02013%

**Q.** Which “Percent Effect” value does the source give for CC(C)N1CCC(c2cccc(C(=O)N(C)C)n2)CC1 here?
**A.** 126.2%

**Q.** For Cc1cc2cc(Nc3c(C#N)c(=O)n(C)c(=O)n3C)ccc2[nH]1, which “Percent Effect” value is on record?
**A.** 4.966%

**Q.** How did the “Percent Effect” value turn out when CN(C)CC1(O)CCN(Cc2cnc3c(-c4ccccc4)cnn3c2)C1 (stereo not drawn) was run?
**A.** -5.196%

**Q.** COc1ncnc2c1CCN(C(=O)Cc1cccc(F)c1)CC2 was tested. Which “Percent Effect” value did it give?
**A.** 3.249%

**Q.** CN(C)CCN1CCN(C)c2nc(-c3ccccc3)ncc2C1=O was tested. Which “Percent Effect” value did it give?
**A.** 101.9%

**Q.** With CC(C)c1cc(C(=O)N(Cc2ccncc2)CC2CCCO2)no1 (stereo not drawn) as the compound, how does the “Percent Effect” value read?
**A.** 4.129%

**Q.** For Cc1nc2ncc3c(=O)n(C)ccc3n2n1, which “Percent Effect” value is on record?
**A.** 126.9%
